Screen size: about 420,000 compounds; about 50,000 (12%) were called active. Where a call stands in place of a potency, no number is given. About 26% were inconclusive and are not listed. This is one part of a sample in which actives are shown more often than they occur. Calls follow the shape of the dose curve; as a rule, active = well fitted inhibition curve with a large enough effect; inconclusive = small, poorly fitted or top-dose-only effect; inactive = flat fitted curve, though single readings scatter.
Assay: qHTS for Inhibitors of human tyrosyl-DNA phosphodiesterase 1 (TDP1): qHTS in cells in presence of CPT; also: nearly all actives have a fitted effect of over 55% in size
Settings: chicken DT40 Tdp1-/-;hTDP1 cells + 20 nM CPT, ATP luminescence, 48 h; series mostly up to 46.2 µM
Outline: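 Chicken DT40 Tdp1-/- cells complemented with human TDP1, 400 cells/well, exposed to compounds plus 20 nM camptothecin for at least 48 h at 37 C; viability read as ATP content by CellTiter-Glo luminescence.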
Potency is read from the fitted curve at half-maximal effect.

Row | Compound | Potency
1 | O=C1C=CC(=O)N1c1ccc(N2CCCCC2)cc1 | 1.16 µM (active)
2 | Cc1ccc(S(=O)(=O)NCCC(=O)NNC(=O)C2COc3ccccc3O2)cc1 (stereo unspecified) | inactive
3 | COCc1c(C(=O)N/N=C(\C)c2ccncc2)nnn1-c1nonc1N | inactive
4 | COCCN(CCOC)S(=O)(=O)NC[C@H]1O[C@@H](n2cnc3c(N)ncnc32)[C@H](O)[C@@H]1O | inactive
5 | CC1=CC(C)(C)NC(=S)N1NC(=O)c1ccccc1Cl | inactive
6 | CC(=O)N(C)c1ccc(NC(=O)Nc2cccc3ccccc23)cc1 | inactive
7 | Cc1c(NC(=O)c2c([N+](=O)[O-])cnn2C)c(=O)n(-c2ccccc2)n1C | inactive
8 | FC(F)(F)c1nnc2sc(-c3ccco3)nn12 | inactive
9 | CCCC(=O)Nc1nc2ccc(NC(=O)c3cccnc3)cc2s1 | 9.2 µM (active)
10 | O=S(=O)(NCCc1ccccn1)c1cc(Cl)cc(Cl)c1O | inactive
11 | CC1(C(=O)NCc2ccc(F)c(F)c2)Cc2c(-c3ccc4c(c3)OCO4)ccnc2O1 (stereo unspecified) | 4.11 µM (active)
12 | COc1cccc2[nH]c(C(=O)NCCc3ccccc3)cc12 | inactive
13 | O=C(CCN1C(=O)[C@@H]2Cc3ccccc3CN2C1=O)NCCc1ccccc1 | inactive
14 | CCOC(=O)c1ccc(NC(=O)Cn2c(=O)cc(C)c3c(C)nn(-c4cccc(F)c4)c32)cc1 | inactive
15 | CCOC(=O)CN1CCC(c2ccccc2)CC1 | inactive
16 | O=C(C[C@@H]1C/C=C\CCC(=O)OC[C@@H]2CCCN2C1=O)NCCO | inactive

Row | Compound | Potency
17 | CN(CC(=O)Nc1ccc(F)cc1)CC(=O)N1CCCCC1 | inactive
18 | CC(=O)Nc1ccc(S(=O)(=O)NCC2CCC(C(=O)NCCc3ccccc3)CC2)cc1 (stereo unspecified) | inactive
19 | COCCNc1cc(-c2c(C)noc2C)ncn1 | inactive
20 | Cc1nn(-c2ccccc2)c(C)c1NC(=O)COC(=O)c1cc(Cl)ccc1O | inactive
21 | CCOC(=O)C1CCCN(S(=O)(=O)c2ccc3c(c2)C(C)(C)C(=O)N3C)C1 (stereo unspecified) | inactive
22 | O=C(N/N=C/c1ccc2c(c1)OCO2)c1ccc(Cn2cc([N+](=O)[O-])cn2)o1 | inactive
23 | CC(C)C1Cc2[nH][nH]c(=O)c2C(c2ccc(Cl)cc2)O1 (stereo unspecified) | inactive
24 | C=CCn1c(CCc2ccc(OC(C)C)cc2)n[nH]c1=S | inactive
25 | Oc1ccc(N=Cc2sc3ccccc3c2Cl)cc1 | 13 µM (active)
26 | O=C(NN=Cc1ccccc1)c1ccccc1 | inactive
27 | CCOCCCNC(=O)c1ccc(CS(=O)(=O)c2cccc(C(F)(F)F)c2)o1 | inactive
28 | COc1ccccc1OCCOc1ccc(/C=C2\C(=N)N3N=C(C)SC3=NC2=O)cc1 | inactive
29 | Cc1cccc(NC(=S)NCCc2ccc(Cl)cc2)c1C | 18.4 µM (active)
30 | CCOc1cc(C(C(=O)NCC2CCCO2)N(C(=O)Cn2nnc3ccccc32)c2cccc(OC)c2)ccc1O (stereo unspecified) | inactive
31 | CCCNC(=O)C1(C)CCN(Cc2csc(-c3ccc(Cl)cc3)n2)C1 (stereo unspecified) | 23.1 µM (active)
